Holding throughout (experiment): yeast three-hybrid, YBZ-1, SC-Leu-His + 0.5 mM 3-AT, 4 days
Holding throughout (details): tags: N-Gal4 AD-HA kept; label: inside an RPR1-promoter hybrid RNA with tandem MS2 sites; ssRNA

One assay concerns the target PUM1 PUF domain R3-TRR (Homo sapiens, UniProt Q14671 828-1176, C935T;Q939R). In short, it runs like this:
(§1)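 Pumilio-1 PUF domain libraries, randomized at the three base-contacting residues of each repeat, were co-expressed with matching RNA elements from a centromeric plasmid in strain YBZ-1, which carries a LexA–MS2 coat fusion and a HIS3 reporter. Transformants grew for four days on SC-Leu (input) or on SC-Leu-His + 0.5 mM 3-AT (selection), and the repeat regions were PCR-amplified and Illumina-sequenced. The interaction score is the log change in variant frequency from input to selection. That logarithm is base 2, with a pseudocount of 1 where a variant was absent.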

For a further assay, the target named is PUM1 PUF domain R3-SHA (Homo sapiens, UniProt Q14671 828-1176, C935S;R936H;Q939A). In a few lines: as §1
A further assay deals with PUM1 PUF domain R4-WSC (Homo sapiens, UniProt Q14671 828-1176, N971W;H972S;Q975C). In a few lines:
as §1

For the next assay, the target named is PUM1 PUF domain R4-EHL (Homo sapiens, UniProt Q14671 828-1176, N971E;Q975L). In short, it runs like this: as §1
For the next assay, the target named is T1, PUM1 PUF domain R6-KWQ (Homo sapiens, UniProt Q14671 828-1176, N1043K;Y1044W).
T1 sequence: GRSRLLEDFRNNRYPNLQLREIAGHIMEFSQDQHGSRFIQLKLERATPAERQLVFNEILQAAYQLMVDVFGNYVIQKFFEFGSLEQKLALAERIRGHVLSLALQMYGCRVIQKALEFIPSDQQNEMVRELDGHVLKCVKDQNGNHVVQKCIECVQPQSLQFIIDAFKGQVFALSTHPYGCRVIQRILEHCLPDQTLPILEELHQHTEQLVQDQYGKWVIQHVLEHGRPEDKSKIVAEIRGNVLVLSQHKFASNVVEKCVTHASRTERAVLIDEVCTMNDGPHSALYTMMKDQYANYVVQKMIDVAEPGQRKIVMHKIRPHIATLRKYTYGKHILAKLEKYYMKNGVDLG
In short, it runs like this:
as §1

For another assay, the target named is T2, PUM1 PUF domain R6-LWC (Homo sapiens, UniProt Q14671 828-1176, N1043L;Y1044W;Q1047C).
T2 sequence: T1 sequence with K216L, Q220C
In short, it runs like this:
as §1

The next assay addresses PUM1 PUF domain R3-TFW (Homo sapiens, UniProt Q14671 828-1176, C935T;R936F;Q939W). In short, it runs like this:
as §1

In a further assay the target is T3, PUM1 PUF domain R6-GFC (Homo sapiens, UniProt Q14671 828-1176, N1043G;Y1044F;Q1047C).
T3 sequence: T1 sequence with K216G, W217F, Q220C
In a few lines: as §1

The target of a further assay is PUM1 PUF domain R3-VWS (Homo sapiens, UniProt Q14671 828-1176, C935V;R936W;Q939S). In a few lines: as §1
A further assay has as its target PUM1 PUF domain R3-EWG (Homo sapiens, UniProt Q14671 828-1176, C935E;R936W;Q939G). In a few lines: as §1
A further assay deals with PUM1 PUF domain R4-SPC (Homo sapiens, UniProt Q14671 828-1176, N971S;H972P;Q975C). In a few lines:
as §1

A further assay has as its target PUM1 PUF domain R4-SPS (Homo sapiens, UniProt Q14671 828-1176, N971S;H972P;Q975S). In a few lines:
as §1

The target in a further assay is PUM1 PUF domain R5-KYY (Homo sapiens, UniProt Q14671 828-1176, C1007K;R1008Y;Q1011Y). In a few lines:
as §1

The target in a further assay is PUM1 PUF domain R2-AWW (Homo sapiens, UniProt Q14671 828-1176, N899A;Y900W;Q903W). In short, it runs like this: as §1
A further assay has as its target PUM1 PUF domain R7-LTL (Homo sapiens, UniProt Q14671 828-1176, S1079L;N1080T;E1083L). In a few lines:
as §1

A further assay deals with PUM1 PUF domain R7-RRF (Homo sapiens, UniProt Q14671 828-1176, S1079R;N1080R;E1083F). In short, it runs like this: as §1
Another assay concerns the target PUM1 PUF domain R4-DYA (Homo sapiens, UniProt Q14671 828-1176, N971D;H972Y;Q975A). In short, it runs like this:
as §1

Changes are numbered by the printed parent chain.

Chain of PUM1 PUF domain R4-SPS (Q14671 828-1176 N971S/H972P/Q975S): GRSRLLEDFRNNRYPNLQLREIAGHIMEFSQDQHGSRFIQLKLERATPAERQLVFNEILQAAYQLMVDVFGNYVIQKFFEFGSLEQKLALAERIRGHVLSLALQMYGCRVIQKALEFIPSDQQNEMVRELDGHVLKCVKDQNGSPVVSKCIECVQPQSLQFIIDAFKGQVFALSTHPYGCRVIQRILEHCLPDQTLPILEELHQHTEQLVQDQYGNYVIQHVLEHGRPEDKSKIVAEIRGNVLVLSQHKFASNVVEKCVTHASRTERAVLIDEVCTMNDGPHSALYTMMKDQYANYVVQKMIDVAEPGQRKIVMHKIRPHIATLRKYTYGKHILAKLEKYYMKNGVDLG
Chain of PUM1 PUF domain R4-SPC (Q14671 828-1176 N971S/H972P/Q975C): as the sequence (Q14671 828-1176 N971S/H972P/Q975S) above, with S148C counted along it
Chain of PUM1 PUF domain R3-VWS (Q14671 828-1176 C935V/R936W/Q939S): as the sequence (Q14671 828-1176 N971S/H972P/Q975S) above, with C108V, R109W, Q112S, S144N, P145H, S148Q counted along it
Chain of PUM1 PUF domain R7-RRF (Q14671 828-1176 S1079R/N1080R/E1083F): as the sequence (Q14671 828-1176 N971S/H972P/Q975S) above, with S144N, P145H, S148Q, S252R, N253R, E256F counted along it
Chain of PUM1 PUF domain R2-AWW (Q14671 828-1176 N899A/Y900W/Q903W): as the sequence (Q14671 828-1176 N971S/H972P/Q975S) above, with N72A, Y73W, Q76W, S144N, P145H, S148Q counted along it
Chain of PUM1 PUF domain R3-EWG (Q14671 828-1176 C935E/R936W/Q939G): as the sequence (Q14671 828-1176 N971S/H972P/Q975S) above, with C108E, R109W, Q112G, S144N, P145H, S148Q counted along it
Chain of PUM1 PUF domain R5-KYY (Q14671 828-1176 C1007K/R1008Y/Q1011Y): as the sequence (Q14671 828-1176 N971S/H972P/Q975S) above, with S144N, P145H, S148Q, C180K, R181Y, Q184Y counted along it

In the case of “GGCUAGAACUAGUGGAUCCCCCGGCGCCCGGCGGCUCGAGCCCGGGUAAGUGUAAAUAGUCUGCAUGCCGCCGGGCGCCAUGCCUGCAGGUCGACUCUAGAAAACAUG”, the binding signal was 1.03 log2 enrichment (interaction score) in the assay with PUM1 PUF domain R3-TRR; 4.29 log2 enrichment (interaction score) with PUM1 PUF domain R3-SHA; 2.87 log2 enrichment (interaction score) with PUM1 PUF domain R4-WSC; 3.16 log2 enrichment (interaction score) in the assay with PUM1 PUF domain R4-EHL; 2.54 log2 enrichment (interaction score) with PUM1 PUF domain R6-KWQ; 5.46 log2 enrichment (interaction score) with PUM1 PUF domain R6-LWC. The binding signal with PUM1 PUF domain R3-TFW is 4.12 log2 enrichment (interaction score); with PUM1 PUF domain R6-GFC, 2.74 log2 enrichment (interaction score); with PUM1 PUF domain R3-VWS, 2.46 log2 enrichment (interaction score); with PUM1 PUF domain R3-EWG, 3.61 log2 enrichment (interaction score); in the assay with PUM1 PUF domain R4-SPC, 3.42 log2 enrichment (interaction score); with PUM1 PUF domain R4-SPS, 3.74 log2 enrichment (interaction score). Besides, in the assay with PUM1 PUF domain R5-KYY, the binding signal was 1.63 log2 enrichment (interaction score).
In the case of “GGCUAGAACUAGUGGAUCCCCCGGCGCCCGGCGGCUCGAGCCCGGGUAAGUGUAAAAAGUCUGCAUGCCGCCGGGCGCCAUGCCUGCAGGUCGACUCUAGAAAACAUG”, the binding signal in the assay with PUM1 PUF domain R2-AWW is 7.76 log2 enrichment (interaction score).
Regarding “GGCUAGAACUAGUGGAUCCCCCGGCGCCCGGCGGCUCGAGCCCGGGUAAGUGAAAAUAGUCUGCAUGCCGCCGGGCGCCAUGCCUGCAGGUCGACUCUAGAAAACAUG”, the binding signal in the assay with PUM1 PUF domain R6-KWQ was 2.19 log2 enrichment (interaction score).
As to “GGCUAGAACUAGUGGAUCCCCCGGCGCCCGGCGGCUCGAGCCCGGGUAAGUUUAAAUAGUCUGCAUGCCGCCGGGCGCCAUGCCUGCAGGUCGACUCUAGAAAACAUG”, the binding signal was 4.96 log2 enrichment (interaction score) in the assay with PUM1 PUF domain R7-LTL and 4.42 log2 enrichment (interaction score) with PUM1 PUF domain R7-RRF.
In the case of “GGCUAGAACUAGUGGAUCCCCCGGCGCCCGGCGGCUCGAGCCCGGGUAAGUGUAUAUAGUCUGCAUGCCGCCGGGCGCCAUGCCUGCAGGUCGACUCUAGAAAACAUG”, the binding signal is 7.28 log2 enrichment (interaction score) with PUM1 PUF domain R4-DYA, 4.12 log2 enrichment (interaction score) in the assay with PUM1 PUF domain R4-WSC, 2.92 log2 enrichment (interaction score) with PUM1 PUF domain R4-SPC and 2.82 log2 enrichment (interaction score) in the assay with PUM1 PUF domain R4-SPS.
Take “GGCUAGAACUAGUGGAUCCCCCGGCGCCCGGCGGCUCGAGCCCGGGUAAGUGCAAAUAGUCUGCAUGCCGCCGGGCGCCAUGCCUGCAGGUCGACUCUAGAAAACAUG”: the binding signal with PUM1 PUF domain R6-KWQ was 5.25 log2 enrichment (interaction score).

Source of the values: publication PMC8384837, “Expanding the binding specificity for RNA recognition by a PUF domain”.
